Experimental findings from PubChem BioAssay AID588511 (Johns Hopkins Ion Channel Center, 2011) are described below.

Structures are written as SMILES. About 3,600 (1.2%) of roughly 310,000 compounds were called active.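 Rule for the calls: active = ratio plate-corrected score three or more library SD toward inhibition, starting fluorescence score within five deviations; inactive = the rest.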 Only a selection was taken, and actives are over-represented in it overall.

The target in the assay is Anoctamin-1 (Mus musculus) (UniProt Q8BHY3). Description: TMEM16A chloride channel inhibitors, primary screen, cell-based, HTS (AID 588511).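 For normalized B-score (activity score, 25-100; higher = stronger inhibition): score derived from kinetic fluorescence span divided by baseline fluorescence per well.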 The following applies: HEK293 TMEM16A/YFP iodide influx fluorescence, ionomycin; at 10 µM.
Anoctamin-1 (Mus musculus), sequence (Q8BHY3 whole entry, looked up): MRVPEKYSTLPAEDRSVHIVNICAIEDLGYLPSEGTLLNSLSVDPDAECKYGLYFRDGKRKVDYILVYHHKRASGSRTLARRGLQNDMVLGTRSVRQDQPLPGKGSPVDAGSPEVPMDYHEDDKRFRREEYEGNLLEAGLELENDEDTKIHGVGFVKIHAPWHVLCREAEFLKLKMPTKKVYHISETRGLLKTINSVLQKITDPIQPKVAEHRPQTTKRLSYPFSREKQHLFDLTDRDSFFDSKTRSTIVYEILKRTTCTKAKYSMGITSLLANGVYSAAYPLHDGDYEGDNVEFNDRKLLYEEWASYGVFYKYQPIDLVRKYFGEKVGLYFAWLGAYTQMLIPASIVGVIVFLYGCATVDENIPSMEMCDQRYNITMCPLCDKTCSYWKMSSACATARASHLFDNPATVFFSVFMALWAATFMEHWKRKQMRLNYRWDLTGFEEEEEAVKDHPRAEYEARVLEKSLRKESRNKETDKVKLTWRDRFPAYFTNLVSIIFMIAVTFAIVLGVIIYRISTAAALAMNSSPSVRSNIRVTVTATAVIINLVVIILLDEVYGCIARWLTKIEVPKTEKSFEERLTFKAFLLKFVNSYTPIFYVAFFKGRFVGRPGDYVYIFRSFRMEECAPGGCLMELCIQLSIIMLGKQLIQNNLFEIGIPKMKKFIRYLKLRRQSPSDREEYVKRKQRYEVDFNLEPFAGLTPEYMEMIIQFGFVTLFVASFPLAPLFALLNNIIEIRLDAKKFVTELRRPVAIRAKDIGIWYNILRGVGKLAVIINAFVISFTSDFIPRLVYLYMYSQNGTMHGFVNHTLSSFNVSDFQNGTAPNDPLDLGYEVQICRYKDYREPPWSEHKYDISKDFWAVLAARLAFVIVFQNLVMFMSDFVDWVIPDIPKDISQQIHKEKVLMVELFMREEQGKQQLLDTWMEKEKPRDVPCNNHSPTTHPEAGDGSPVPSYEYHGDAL
As to `O=C(OC1CCOC1=O)c1cccc(S(=O)(=O)Nc2ccc(F)cc2)c1` (stereo unspecified), the normalized B-score (activity score, 25-100; higher = stronger inhibition) entry was “inactive”.
For the molecule `COc1cccc(C(O)c2nc3ccccc3n2C)c1` (stereo unspecified), the normalized B-score (activity score, 25-100; higher = stronger inhibition) entry was “inactive”.
The entry for `CCOC(=O)N1CCN(C(=O)c2ccc(S(=O)(=O)Nc3cccc(C(F)(F)F)c3)cc2)CC1` is “inactive”; for `COc1cc(SC#N)ccc1N=Cc1c(C)[nH]n(-c2ccc(C)cc2)c1=O` it is “inactive”.
The same measure for `COc1ccc(CNc2nnnn2C)cc1`: 25 (active).
The entry for `O=C(N/N=C/c1cc(Br)c(O)c([N+](=O)[O-])c1)C(O)(c1ccccc1)c1ccccc1` is “inactive”.
Take `CC1=NN(c2ccccc2)C(=O)C1C(=O)c1ccc([N+](=O)[O-])cc1` (stereo unspecified): the normalized B-score (activity score, 25-100; higher = stronger inhibition) result was “inactive”.
The same measure for `CCNC(=O)CSc1nc(-c2ccccc2)cs1`: “inactive”; for `Cn1c(SCc2ccc(F)cc2)nnc1-c1ccncc1`: “inactive”.
Take `O=C(O)c1ccc(NC(=O)C2CCCCC2)cc1`: the normalized B-score (activity score, 25-100; higher = stronger inhibition) was 100 (active).
With `CCOC(=O)C1CCN(c2ncnc3c2oc2ccc(Br)cc23)CC1`, the normalized B-score (activity score, 25-100; higher = stronger inhibition) was 100 (active).
The same measure for `CCOc1ccc(S(=O)(=O)N2CCN(C(=S)NCC3CCCO3)CC2)cc1` (stereo unspecified): “inactive”.
On to `COc1ccc(N(CC(=O)NC2CCCCC2)C(=O)CNC(=O)c2ccco2)c(OC)c1`, for which the normalized B-score (activity score, 25-100; higher = stronger inhibition) result was “inactive”.
The entry for `CCC(C)c1ccccc1N1CC(C(=O)N2CCN(S(=O)(=O)c3ccc(F)cc3)CC2)CC1=O` (stereo unspecified) is “inactive”.
With `Cc1ccccc1-n1nnnc1SCCCC(=O)c1ccc(F)cc1`, the normalized B-score (activity score, 25-100; higher = stronger inhibition) is 100 (active).
For the molecule `COc1ccc(OC)c(C2C3=C(N=c4s/c(=C\c5cccc(O)c5)c(=O)n42)c2ccccc2CC3)c1` (stereo unspecified), the normalized B-score (activity score, 25-100; higher = stronger inhibition) result is “inactive”.
The same measure for `C[C@@H]1C[C@@H]2O[C@H]2/C=C\C=C\C(=O)Cc2c(Cl)c(O)cc(O)c2C(=O)O1`: “inactive”.
Take `Cc1ccc(S(=O)(=O)NC(=O)Nc2nc(-c3ccc(F)c(F)c3)cs2)cc1`: the normalized B-score (activity score, 25-100; higher = stronger inhibition) result is “inactive”.
Regarding `CSc1ccc(C(=O)C2CCCN(C(=O)c3ccc(C)nc3)C2)cc1` (stereo unspecified), the normalized B-score (activity score, 25-100; higher = stronger inhibition) entry was “inactive”.
The same measure for `CCOCCCNC(=O)c1cn(CC(C)C)c(=O)c2c1c1ccccc1n2C`: “inactive”; for `CCOc1ccc(CN2CCN(Cc3c[nH]c4ccccc34)CC2)cc1`: “inactive”; for `O=C(NCCCN1CCCC1=O)C(=O)NCC1OCCN1S(=O)(=O)c1ccc(Br)cc1` (stereo unspecified): “inactive”.
Take `CCNC(=O)NNC(=O)C1CC(c2cccs2)=NO1` (stereo unspecified): the normalized B-score (activity score, 25-100; higher = stronger inhibition) result was “inactive”.
The same measure for `CCCN1CC=C2C(C#N)=C(N)C(C#N)(C#N)C(c3cc(OC)ccc3OC)C2C1` (stereo unspecified): “inactive”; for `COc1ccc(-n2c(C)cc(C(=O)COC(=O)c3cc(OC)c(OC)cc3NC(=O)c3cccs3)c2C)cc1`: “inactive”; for `CCCCn1c(SCC(=O)N2CCC(C(=O)OCC)CC2)nc2cc(S(N)(=O)=O)ccc21`: “inactive”.
The figure for `O=C(CC(O)(C(F)(F)F)C(F)(F)F)Nc1ccc(Cl)c(Cl)c1` is 100 (active); for `CCC1CCCCN1C(=S)Nc1ccc(SC(F)F)cc1` (stereo unspecified) it is “inactive”; for `CCc1nc(C)ccc1OCC(=O)N(CC)CC` it is “inactive”.
Turning to `Cc1ccc(-c2noc(CSc3nnc(-c4ccccc4)n3C)n2)cc1`, the normalized B-score (activity score, 25-100; higher = stronger inhibition) result is “inactive”.
The entry for `Nc1nc(-c2ccccc2)cc(-c2ccccc2)n1` is “inactive”; for `Oc1ccccc1N1CCN(c2ncnc3sc(-c4ccccc4)cc23)CC1` it is “inactive”.
Turning to `Cc1cc(C)c(S(=O)(=O)c2ccc(F)cc2C)c(=O)[nH]1`, the normalized B-score (activity score, 25-100; higher = stronger inhibition) result was “inactive”.
For `O=C(NCc1ccncc1)NC12CC3CC(CC(C3)C1)C2`, the normalized B-score (activity score, 25-100; higher = stronger inhibition) entry was “inactive”.
Turning to `COc1ccc(/C=C(\C#N)c2c[nH]c3ccccc23)cc1`, the normalized B-score (activity score, 25-100; higher = stronger inhibition) entry was “inactive”.
The same measure for `O=C(Nc1nc2ccc([N+](=O)[O-])cc2s1)c1ccc(S(=O)(=O)N2CCCc3ccccc32)cc1`: 100 (active); for `CCOC(=O)N1CCC(=NNC(N)=O)CC1`: “inactive”.
The entry for `O=C(CCCN1CCc2[nH]c3ccc(F)cc3c2C1)c1ccc(F)cc1` is “inactive”; for `COc1ccc(CCNC(=O)c2nnc(CS(=O)(=O)c3ccccc3)o2)cc1OC` it is “inactive”.
For the molecule `COc1ccccc1C(=O)Nc1ccccc1C(=O)Nc1ccccc1`, the normalized B-score (activity score, 25-100; higher = stronger inhibition) result is “inactive”.
Regarding `CC(=O)NCCC(=O)Nc1nc(-c2ccc3c(c2)OCCO3)cs1`, the normalized B-score (activity score, 25-100; higher = stronger inhibition) result was “inactive”.
Consider `Cc1ccc(NC(=O)C2CC(=O)N(c3ccc4c(c3)OCCO4)C2)cc1S(=O)(=O)N1CCCCCC1` (stereo unspecified), for which the normalized B-score (activity score, 25-100; higher = stronger inhibition) is 25 (active).
Regarding `O=C(NCc1ccccn1)C1CCN(S(=O)(=O)c2ccc(Br)cc2)CC1`, the normalized B-score (activity score, 25-100; higher = stronger inhibition) result was “inactive”.
The same measure for `Cc1ccc([C@@H]2CC=C(C(=O)O)[C@H](c3cccc(Cl)c3)N2S(=O)(=O)c2ccc(C)cc2)cc1`: “inactive”; for `COc1cccc(OC)c1C(=O)Nc1c(C(=O)N2CCN(c3ccccn3)CC2)oc2ccccc12`: “inactive”.
The figure for `Cc1nc(SCC(=O)N2CCc3ccccc3C2)c2c(C)c(C)sc2n1` is 100 (active); for `CCOC(=O)c1cc(NC(=O)c2cccnc2)ccn1` it is “inactive”; for `Nc1nonc1-n1nnc(C(=O)N/N=C/c2cc(Br)ccc2O)c1CSC1=NCCS1` it is “inactive”.
The same measure for `C=CCC1(CC=C)CCCN1C(=O)c1cc(COc2ccc(-n3cncn3)cc2)on1`: 100 (active); for `CCOc1ccc(NC(=O)c2ccccc2NS(C)(=O)=O)cc1`: “inactive”; for `CC(=O)Nc1ccc(OC(=O)COc2ccc(Br)cc2)cc1`: “inactive”.
Take `CN(C)CCCN1C(=O)CSC1c1ccc([N+](=O)[O-])cc1` (stereo unspecified): the normalized B-score (activity score, 25-100; higher = stronger inhibition) result was “inactive”.
As to `Cc1ccc(CN2CCN(Cc3ccc(OCCO)cc3)CC2CCO)o1` (stereo unspecified), the normalized B-score (activity score, 25-100; higher = stronger inhibition) entry is “inactive”.
In the case of `CC(NC(=O)c1ccco1)C(=O)Nc1nc(-c2ccccn2)cs1` (stereo unspecified), the normalized B-score (activity score, 25-100; higher = stronger inhibition) was 100 (active).
On to `CC(C)OCCCNC(=O)c1cc(Sc2ccc(F)cc2)nc2ccccc12`, for which the normalized B-score (activity score, 25-100; higher = stronger inhibition) entry is “inactive”.
The entry for `Cc1nn(C)c(Oc2ccccc2)c1CCNS(=O)(=O)c1ccc(F)cc1` is “inactive”.
Regarding `CCCCn1c(SCc2ncc(-c3ccccc3)o2)nc2cc(S(N)(=O)=O)ccc21`, the normalized B-score (activity score, 25-100; higher = stronger inhibition) is 25 (active).
For `CC(C)(C)c1cc(NC(=O)NN2CCOCC2)nn1-c1c(Cl)cc(Cl)cc1Cl`, the normalized B-score (activity score, 25-100; higher = stronger inhibition) result was “inactive”.
For `COc1cccc(OC)c1C(=O)N1CCN(Cc2cccnc2)CC1`, the normalized B-score (activity score, 25-100; higher = stronger inhibition) result is “inactive”.
The figure for `COc1ccc(CC(=O)Nc2nc(-c3ccc(F)c(F)c3)cs2)cc1OC` is 25 (active); for `Cc1c(CN2CC[C@@H](N3CCN(c4ccccn4)CC3)[C@H](O)C2)[nH]c2ccc(F)cc12` it is “inactive”; for `Cn1c(SCC(=O)N2CCCCC2)nc2c(c1=O)SCC2` it is “inactive”.
Take `Cc1cccc(C(=O)Nc2ccc(Oc3cnccn3)cc2)c1`: the normalized B-score (activity score, 25-100; higher = stronger inhibition) result was “inactive”.
Take `CN1/C(=C\C(=O)c2oc3ccccc3c2N)C(C)(C)c2ccccc21`: the normalized B-score (activity score, 25-100; higher = stronger inhibition) entry was “inactive”.
The same measure for `COc1ccc(C(=O)COC(=O)CNC(=O)c2cccs2)cc1Br`: “inactive”; for `CSCc1ccc(C(=O)Nc2cc(C)cc(C)c2)cc1`: “inactive”.
